Target: FXR LBD (GAL4 fusion) (UniProt Q96RI1)
Assay: luciferase reporter transactivation, fold of solvent control; higher = stronger receptor activation
Conditions: HEK293T, exposure time: 24 h
Method: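 HEK293T cells were transiently transfected with a GAL4-DBD fused to the ligand-binding domain of a human nuclear receptor (PPARα, PPARγ, PPARδ, FXR, LXRα, PXR, RARα or CAR), the GAL4-(UAS)5-TK firefly luciferase reporter and a Renilla luciferase normalisation plasmid. Cells were exposed to compound for 24 h in 0.5% DMSO. Firefly/Renilla luciferase was expressed as fold of the solvent control (=1). Values are the mean of 2-3 biological replicates; receptor agonists were used as positive controls.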

Sequence of FXR LBD (GAL4 fusion) (Q96RI1 whole entry, looked up, the tested form may be a part): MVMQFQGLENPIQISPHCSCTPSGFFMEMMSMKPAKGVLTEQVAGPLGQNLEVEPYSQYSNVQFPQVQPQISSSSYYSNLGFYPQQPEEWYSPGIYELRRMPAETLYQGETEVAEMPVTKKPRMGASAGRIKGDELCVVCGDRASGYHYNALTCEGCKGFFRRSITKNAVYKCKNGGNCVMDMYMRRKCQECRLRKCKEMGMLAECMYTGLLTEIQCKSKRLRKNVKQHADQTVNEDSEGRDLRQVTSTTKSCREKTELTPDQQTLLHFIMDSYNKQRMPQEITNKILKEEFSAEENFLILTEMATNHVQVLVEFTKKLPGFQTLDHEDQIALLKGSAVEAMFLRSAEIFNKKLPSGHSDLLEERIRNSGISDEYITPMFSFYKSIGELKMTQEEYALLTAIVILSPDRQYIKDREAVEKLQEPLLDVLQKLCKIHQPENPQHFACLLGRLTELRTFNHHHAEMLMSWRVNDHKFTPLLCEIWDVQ

SMILES: O=S(=O)(O)CCC(F)(F)C(F)(F)C(F)(F)C(F)(F)C(F)(F)C(F)(F)F [6:2 fluorotelomer sulfonic acid]
- luciferase reporter transactivation (concentration: 1 µM): 1.09
- luciferase reporter transactivation (concentration: 5 µM): 0.835
- luciferase reporter transactivation (concentration: 10 µM): 1.32
- luciferase reporter transactivation (concentration: 25 µM): 1.37
- luciferase reporter transactivation (concentration: 50 µM): 1.75
- luciferase reporter transactivation (concentration: 100 µM): 2.38

SMILES: O=S(=O)(O)CCC(F)(F)C(F)(F)C(F)(F)C(F)(F)C(F)(F)C(F)(F)C(F)(F)C(F)(F)F [8:2 fluorotelomer sulfonic acid]
- luciferase reporter transactivation (concentration: 1 µM): 0.842
- luciferase reporter transactivation (concentration: 5 µM): 1.12
- luciferase reporter transactivation (concentration: 10 µM): 1.16
- luciferase reporter transactivation (concentration: 25 µM): 1.21
- luciferase reporter transactivation (concentration: 50 µM): 1.53
- luciferase reporter transactivation (concentration: 100 µM): 4.17
- luciferase reporter transactivation (concentration: 250 µM): 3.41
- luciferase reporter transactivation (concentration: 500 µM): 2.14

SMILES: OCCC(F)(F)C(F)(F)C(F)(F)C(F)(F)C(F)(F)C(F)(F)F [6:2 fluorotelomer alcohol]
- luciferase reporter transactivation (concentration: 1 µM): 0.815
- luciferase reporter transactivation (concentration: 5 µM): 0.885
- luciferase reporter transactivation (concentration: 10 µM): 0.96
- luciferase reporter transactivation (concentration: 25 µM): 0.834
- luciferase reporter transactivation (concentration: 50 µM): 0.847
- luciferase reporter transactivation (concentration: 100 µM): 0.833
- luciferase reporter transactivation (concentration: 250 µM): 0.628
- luciferase reporter transactivation (concentration: 500 µM): 0.416

SMILES: O=C(O)C(F)(F)C(F)(F)C(F)(F)C(F)(F)F [perfluoropentanoic acid]
- luciferase reporter transactivation (concentration: 1 µM): 0.969
- luciferase reporter transactivation (concentration: 5 µM): 1.05
- luciferase reporter transactivation (concentration: 10 µM): 1.05
- luciferase reporter transactivation (concentration: 25 µM): 1.12
- luciferase reporter transactivation (concentration: 50 µM): 1.18
- luciferase reporter transactivation (concentration: 100 µM): 1.11
- luciferase reporter transactivation (concentration: 250 µM): 1.18
- luciferase reporter transactivation (concentration: 500 µM): 2.08

SMILES: CC(C)c1onc(-c2c(Cl)cccc2Cl)c1COc1ccc(/C=C/c2cccc(C(=O)O)c2)c(Cl)c1
- luciferase reporter transactivation (concentration: 10 µM): 50.2

— the supplement of paper PMC11402862
